Data reported in publication PMC5540273 (PLoS ONE, 2017).

What was measured:
Settings in all cases: concentration: 1 μM, replicates: in singlicate; n = 1
EIF2AK1 = tested on: EIF2AK1
EPHA1 = tested on: EPHA1
EPHA2 = tested on: EPHA2
EPHA3 = tested on: EPHA3
EPHA4 = tested on: EPHA4
EPHA5 = tested on: EPHA5
EPHA6 = tested on: EPHA6
EPHA7 = tested on: EPHA7
EPHA8 = tested on: EPHA8
EPHB1 = tested on: EPHB1
EPHB2 = tested on: EPHB2
EPHB3 = tested on: EPHB3
EPHB4 = tested on: EPHB4
EPHB6 = tested on: EPHB6
ERBB2 = tested on: ERBB2
ERBB3 = tested on: ERBB3
ERBB4 = tested on: ERBB4
ERK1 = tested on: T1, ERK1
T1 construct: gene MAPK3

ERK2 = tested on: T2, ERK2
T2 construct: gene MAPK1

ERK3 = tested on: T3, ERK3
T3 construct: gene MAPK6
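Note: KINOMEscan kinase panel screen.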

SMILES | %Inh (EIF2AK1) [%] | %Inh (EPHA1) [%] | %Inh (EPHA2) [%] | %Inh (EPHA3) [%] | %Inh (EPHA4) [%] | %Inh (EPHA5) [%] | %Inh (EPHA6) [%] | %Inh (EPHA7) [%] | %Inh (EPHA8) [%] | %Inh (EPHB1) [%] | %Inh (EPHB2) [%] | %Inh (EPHB3) [%] | %Inh (EPHB4) [%] | %Inh (EPHB6) [%] | %Inh (ERBB2) [%] | %Inh (ERBB3) [%] | %Inh (ERBB4) [%] | %Inh (ERK1) [%] | %Inh (ERK2) [%] | %Inh (ERK3) [%]
Nc1n[nH]c2nnc(-c3ccccc3)cc12 [SB-517389] | 13 | 9 | 4 | 0 | 14 | 0 | 0 | 8 | 15 | 9 | 80 | 10 | 22 | 0 | 7 | 0 | 0 | 0 | 0 | 16
COc1ccc(NC(=O)c2ccc(-c3cc(-c4nnc(C)o4)ccc3C)cc2)cc1 [GW595885] | 0 | 8 | 7 | 0 | 7 | 0 | 0 | 0 | 6 | 0 | 10 | 13 | 6 | 0 | 18 | 0 | 7 | 0 | 0 | 0
Cl.Cn1ccc(-c2cccc(Nc3ccnc4cc(-c5nccs5)ccc34)c2)n1 [GW525701] | 0 | 25 | 0 | 100 | 0 | 0 | 0 | 6 | 7 | 14 | 0 | 9 | 47 | 94.2 | 53 | 64 | 45 | 0 | 0 | 0
CSc1nn2c(=O)cc(N3CCOCC3)nc2n1Cc1cccc(Cl)c1Cl [GSK2347225] | 2 | 1 | 11 | 15 | 8 | 1 | 3 | 12 | 15 | 29 | 0 | 6 | 11 | 52 | 0 | 0 | 0 | 0 | 17 | 15
Cn1ccc2ncnc(Oc3ccc(NC(=O)Nc4cccnc4)c(Cl)c3)c21 | 0 | 0 | 0 | 4 | 29 | 11 | 32 | 7 | 10 | 9 | 2 | 12 | 10 | 5 | 18 | 2 | 0 | 0 | 11 | 0
Nc1nc(-c2ccc3c(N)n[nH]c3c2)cc(N2CCC[C@@H](C(=O)Nc3ccccc3)C2)n1.O=C(O)C(F)(F)F.O=C(O)C(F)(F)F [GSK2288359] | 1 | 17 | 0 | 0 | 4 | 0 | 0 | 3 | 3 | 21 | 0 | 5 | 1 | 29 | 0 | 0 | 2 | 100 | 0 | 18
COC(=O)c1c(-c2ccccc2)c2cc(Cl)ccc2c(=O)n1Cc1ccc(S(C)(=O)=O)cc1 | 10 | 0 | 8 | 6 | 20 | 4 | 34 | 1 | 7 | 6 | 18 | 24 | 0 | 0 | 0 | 0 | 29 | 0 | 3 | 0
